This is part of a sample that, as a whole, favours compounds with a hit. Of some 79,000 tested, about 15% had one in any assay. Cut-off read from the data, not from the text of the source: active = growth inhibition above about 70%; inactive = the rest.
Tests used:
[1] = NCI Yeast Anticancer Drug Screen. Data for the rad50 strain (AID 155);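 note: 0% = growth of vehicle-only cultures of the same strain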; conditions: S. cerevisiae rad50 strain growth inhibition; at 50.0 µM; active compounds read high
Summary of the method: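 Growth of the mutant yeast was measured after compound exposure and referenced to vehicle-treated cultures.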

[2] = NCI Yeast Anticancer Drug Screen. Data for the mec2-1 strain (AID 157); conditions: S. cerevisiae mec2-1 strain, at 50.0 µM, active compounds read high
Summary of the method: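 Vehicle-treated cultures served as reference for growth inhibition of compound-exposed mec2-1 yeast.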

[3] = NCI Yeast Anticancer Drug Screen. Data for the sgs1 mgt1 strain (AID 161);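 note: 0% = growth of cultures given vehicle only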; conditions: S. cerevisiae sgs1 mgt1 strain, at 50.0 µM, active compounds read high
Summary of the method: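 Test agents were incubated with a DNA-repair-mutant yeast strain. Growth was then read and compared against vehicle-treated controls.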

[4] = NCI Yeast Anticancer Drug Screen. Data for the cln2 rad14 strain (AID 165);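 note: 0% = growth equal to vehicle treated cultures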; conditions: S. cerevisiae cln2 rad14 strain, at 50.0 µM, active compounds read high
Summary of the method: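 Each compound was tested on cln2 rad14 yeast. Inhibition of growth was calculated against vehicle-exposed controls.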

[5] = NCI Yeast Anticancer Drug Screen. Data for the bub3 strain (AID 167); conditions: S. cerevisiae bub3 mutant strain, at 50.0 µM, active compounds read high
Summary of the method: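 Whole-cell yeast assay. The mutant strain was incubated with compounds, and growth inhibition was determined by comparison with vehicle-treated cells.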

[6] = NCI Yeast Anticancer Drug Screen. Data for the mlh1 rad18 strain (AID 175); conditions: S. cerevisiae mlh1 rad18 strain growth inhibition; at 50.0 µM; active compounds read high
Summary of the method: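 Vehicle-treated cultures served as the reference for growth inhibition in a yeast strain carrying DNA damage repair alterations exposed to each compound.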

Measured: growth inhibition

CCOC(Cn1ccccc1=N)OCC
inactive: [1] 12.8% | [2] -11.7% | [3] -12.6% | [4] -40% | [5] -7.3% | [6] 4.15%

c1ccc(C(N=NC(c2ccccc2)c2ccccc2)c2ccccc2)cc1
inactive: [1] 4.4% | [2] -10.3% | [3] 3.75% | [4] -18.3% | [5] -21.8% | [6] 16.8%

COC(=O)Cc1ccc2c(c1)Sc1ccc(CC(=O)OC)cc1N2C
inactive: [1] -4.75% | [2] -43.8% | [3] -10.1% | [4] -18.2% | [5] 34.7% | [6] -36.3%

O=C(N=c1nc(NC(=O)c2ccccc2)ss1)c1ccccc1
inactive: [1] -0.25% | [2] 7.7% | [3] -2.8% | [4] -42.2% | [5] -17.1% | [6] 13.2%

CCOC(=O)c1c(-c2ccccc2)csc1NC(=O)CN1CCCCC1
inactive: [1] 28.6% | [2] 8.8% | [3] 14.7% | [4] 6.55% | [5] 17.9% | [6] 24.7%

CN1C(=O)C(C)(O)Sc2ccccc21 (stereo unspecified)
inactive: [1] -1.2% | [2] -19.4% | [3] -36.2% | [4] -17.9% | [5] -9.2% | [6] 0.1%

O=C(O)CSc1nc2ccc(N3C(=O)C4C5C=CC(C5)C4C3=O)cc2s1 (stereo unspecified)
inactive: [1] 29.4% | [2] -2.65% | [3] -2.5% | [4] 11.3% | [5] -2.5% | [6] 6.15%

CC1=NN(C(=O)c2ccc(Cl)cc2)C(=O)/C1=C/c1ccco1
inactive: [1] -8.85% | [2] -28.9% | [3] -22.6% | [4] 9.25% | [5] -2.7% | [6] -24.1%

C(=C1/NC(c2ccccc2)=Nc2ccccc21)/c1ccccc1
inactive: [1] 24.3% | [2] -0.5% | [3] 10.9% | [4] 37.6% | [5] 4.85% | [6] 29.8%

CCN(CC)CC(OC(C)=O)c1ccc2ccc3ccc(O)cc3c2c1 (stereo unspecified)
inactive: [1] 15.9% | [2] 7.85% | [3] -7.55% | [4] -5.55% | [5] -3.25% | [6] 19.1%

COc1cc2nc(Sc3c([N+](=O)[O-])ncn3C)[nH]c2cc1OC
inactive: [1] -41.6% | [2] -33.3% | [3] -30% | [4] -23% | [5] -43.5% | [6] -46%

ClC[C@H]1C[C@@H]2C[C@@H]1[C@H]1O[C@@H]21
inactive: [1] -7.4% | [2] -21.6% | [3] -11.2% | [4] -5.35% | [5] -9.6% | [6] 10.8%

CC1=C(O)CC(=O)C1
inactive: [1] -14% | [2] -8.8% | [3] -6.9% | [4] 0.2% | [5] 6.4% | [6] -9.45%

COc1ccc(NC(=O)C(=O)c2c(O)c3ccc(O)cc3oc2=O)c([N+](=O)[O-])c1
inactive: [1] 14.4% | [2] 9.95% | [3] 1% | [4] 3.95% | [5] -2.85% | [6] -6.1%

N#Cc1cnc(SCC(=O)O)nc1N
inactive: [1] -27.2% | [2] -39.6% | [3] -15.5% | [4] 8.8% | [5] -36.2% | [6] -13.4%

CS/C(=N/N=C/c1ccc2ccccc2n1)SS/C(=N/N=C\c1ccc2ccccc2n1)SC
inactive: [1] -8.05% | [2] 13.8% | [3] -12.4% | [4] -19.9% | [5] -0.3% | [6] -39.9%

CCCCCCCCCCCCOC(=O)CSC#N
inactive: [1] -5.65% | [2] -38% | [3] -31.9% | [4] -67.5% | [5] -39.6% | [6] -14.1%

CSC1=NC=C(C#N)C2=NC(c3ccc(Cl)cc3)NN12 (stereo unspecified)
inactive: [1] 1.95% | [2] 2% | [3] 17.2% | [4] 16.3% | [5] 15.8% | [6] 14.7%

COc1ccc(OC)c(C2=CCCCCC2)c1
inactive: [1] 7.6% | [2] -6.15% | [3] 3.1% | [4] -22.1% | [5] -7.85% | [6] 13.5%

CCOC(=O)CCCCCC(C(=O)OCC)c1nc2ccccc2[nH]c1=O (stereo unspecified)
inactive: [1] -14.4% | [2] 0.4% | [3] 10.9% | [4] -5.1% | [5] 11.1% | [6] 8.55%

CC(C)n1ncc2c(N)ncnc21
inactive: [1] 4.2% | [2] -2.2% | [3] -6.8% | [4] -26.8% | [5] 21.4% | [6] -3.8%

— PubChem BioAssay (NCI)
